Shiga toxin inh – blocks Shiga toxin action in Vero cells; Vero cells, Shiga toxin protein synthesis inhibition reporter; inhibition, % at 38.7 µM; hit rate 9.2% among 290,000; AID 2315; in the data active means inhibition mostly above about 28%, no sharp cut-off; inactive means mostly below about 43%; further: 0% is about no effect
Pf growth 96h – P. falciparum growth inhibition at 96 hours. P. falciparum luciferase reporter growth, 96 h. Potency, µM (doses to about 28.7 µM), for the others: at the top dose activity change, negative = inhibition, actives largely listed as inhibitors. hit rate 6.9% among 320,000. AID 504834; further: potency means the concentration at half of the fitted maximal effect; on the % scale 0 is the no-effect control and ±100 the full control effect
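Cell-based qHTS: luciferase-tagged P. falciparum in erythrocytes (2% hematocrit, 0.05% parasitemia final) incubated with compounds for 96 hours, 37 C, 5% CO2; luciferase detection reagent then added and luminescence measured.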
CHX counter – counter-screen for Shiga toxin inhibitors: cycloheximide protein synthesis inhibition. max response, %. hit rate 12% among 300,000. cell reporter, cycloheximide protein synthesis inhibition counterscreen; in the data active means max response mostly above about 13%, no sharp cut-off; inactive means mostly below about 14%; further: read at 38.3 µM for the half of the compounds with a filed dose; 0% is about no effect
Pf growth 48h – P. falciparum growth inhibition at 48 hours (one generation); AID 504832; Potency, µM (highest dose often 28.7 µM), without a hit: top-dose activity change, negative = inhibition, usual class: inhibitors; P. falciparum luciferase growth in erythrocytes, 48 h; hit rate 5.9% among 310,000; further: potency means the concentration at half of the fitted maximal effect; on the % scale 0 is the no-effect control and ±100 the full control effect
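Here the parasites carry a stable luciferase gene and grow inside erythrocytes in Albumax-based RPMI medium with compound for one erythrocytic cycle. Activity is scored as loss of luminescent signal.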
An asterisk follows results filed as active; i = inactive; ? = inconclusive; · = no result shown; [ ] = remark or other dose. Compounds with a hit are over-represented: about 21% of the library has one in this group of screens. Unless noted, the call rests on the fitted dose curve; in most records, active means well fitted inhibition curve with a large enough effect; inconclusive means small, poorly fitted or top-dose-only effect, or another doubt; inactive means no such curve, though single readings can be large or run the other way.

SMILES	Shiga toxin inh	Pf growth 96h	CHX counter	Pf growth 48h
COc1ccc(/C=C(\C#N)C(=O)OCC(=O)NC(C)c2ccccc2)cc1 (stereo not given)	8	8%	-2	14%
CCC[C@H](CN[C@@H](CNC)[C@H](C)CC)NCCc1cc(C(F)(F)F)cc(C(F)(F)F)c1	-16	2.1µM*	-8	4.1µM*
Cc1ccccc1Nc1ncc(C#N)c(N)n1	33*	?	16	14%
O=S1(=O)CCN(Cc2ccc(Cl)c(Cl)c2)CC1	22	27%	-2	6%
CC1CCCN(C(=O)C(C)Nc2cc(Cl)ccc2N2CCOCC2)C1 (stereo not given)	-4	0.66µM*	0	?
O=C1[C@@H]2Cc3c([nH]c4ccccc34)CN2C(=O)CN1CCCCCO	-2	-8%	7	0%
Cc1cccc(C(=O)NCc2nnc(SCC(=O)NC(C)c3ccccc3)n2C)c1 (stereo not given)	3	?	-4	-9%
Cc1nc2ncnn2c(C)c1CCC(=O)NC(C)c1ccc2c(c1)OCCO2 (stereo not given)	-8	·	-4	7%
COc1cccc(-c2nc(N)nc(SC)c2C#N)c1	31	35%	14*	16%
COc1ccc(N2CCN(C(=O)COC(=O)CCOc3ccc(C(C)(C)C)cc3)CC2)cc1	·	70%	·	20%
COc1ccc(NC(=O)/C(=C\c2ccc(OS(=O)(=O)c3ccc(C)cc3)cc2)NC(=O)c2ccccc2)cc1	-25	?	-5	?
CCOc1cccc(C(=O)NNC(=O)CCC(=O)O)c1	-9	-20%	-10	1%
O=C(NCc1ccccn1)c1cc(-c2ccccc2)on1	141*	?	36*	76%
COC(=O)c1cc2ccsc2n1Cc1cc(=O)n2ccccc2n1	74*	48%	28*	?
Cc1ccccc1-n1nc(-c2ccc(N)cc2)cc1N	4	3%	7	?
CC[C@@]12C(=O)N(c3cccc(Cl)c3)C(=O)N1[C@H](c1ccc(Br)cc1)[C@@H]1C(=O)N(C(C)(C)C)C(=O)[C@@H]12	·	?	·	9.3µM*
CC(=O)Nc1ccc(NC(=O)CSc2nc3ccccc3o2)cc1	115*	24%	17*	180%
COc1c(O)c(O)c2cc(OC)c3c(OC)cc(=O)c4c5c(=O)c(OC)c(C(C)=O)c6c5c(c1CC=6C)c2c34	-5	·	1	·
O=C(NNC(=O)c1ccccc1F)c1cccc(-n2cccc2)c1	·	70%	·	25%
CN(C)S(=O)(=O)c1cccc(NC(=O)COC(=O)c2c[nH]c(=O)[nH]c2=O)c1	11	?	2	-3%
CCCn1c(C)cc(C(=O)COc2ccc(C)nc2[N+](=O)[O-])c1C	85*	-26%	15*	22%
Cc1ccc(C)c(S(=O)(=O)N2CCN(CC(=O)NC(C)c3ccccc3)CC2)c1 (stereo not given)	·	-25%	·	?
O=C(Nc1ccc2c(c1)OCCO2)c1cc2sccc2n1Cc1ccc(F)cc1	65*	10µM*	31*	?
CCOC(=O)c1sc(NC(=O)C2CC(=O)N(c3ccc4c(c3)OCCO4)C2)nc1C (stereo not given)	·	-26%	·	?
CCn1c(C)c(C)c2cc(C(=O)NCCc3ccco3)ccc21	36*	16%	16	?
SMILES	Shiga toxin inh	Pf growth 96h	CHX counter	Pf growth 48h
CN(C(=O)c1ccccc1C(=O)OCC(=O)c1ccccc1)c1ccccc1	·	12µM*	·	?
COc1c(C)cc(Br)cc1C(=O)NC(=S)NCc1ccco1	-8	5%	-3	?
Cc1cc(=O)oc(C)c1C(=O)OCC(=O)c1ccccc1	34	4%	30*	27%
C/C(=N\NC(=O)c1sccc1C)c1ccncc1	109*	7.4µM*	44*	98%
Cc1ccc(S(=O)(=O)N2CCCC(C(=O)N(Cc3cccs3)C3CC3)C2)cc1 (stereo not given)	11	13µM*	6	5.2µM*
CC(O)CN1CCN(C(=O)CN2C(=O)NC(c3ccccc3)(c3ccccc3)C2=O)CC1 (stereo not given)	-9	-57%	-3	-21%
O=C(COC(=O)c1cnccn1)c1ccc(C2CCCCC2)cc1	33	?	-2	26%
COC(=O)c1[nH]c2ccc(C)cc2c1NC(=O)C(C)N1CCN(C2CCCCC2)CC1 (stereo not given)	-4	10µM*	-7	?
C/C(=N\Nc1ccc(C)c(Cl)c1)c1ccncc1	39	?	30*	?
CC(C)(CC(=O)O)CC(=O)N1CCN(c2cc(C(F)(F)F)nc3ccccc23)CC1	-5	-21%	-2	-20%
COc1cccc(CC(=O)Nc2cc(S(=O)(=O)N3CCOCC3)ccc2N2CCOCC2)c1	-5	10µM*	-2	?
CCN(CC(=O)Nc1ccc(NC(C)=O)cc1)C(=O)CCCc1nc2ccccc2c(=O)[nH]1	·	19%	·	12%
CC1CC(C)CN(S(=O)(=O)c2ccc(C(=O)N3CCOCC3)cc2)C1 (stereo not given)	17	1%	-2	?
CCOC(=O)c1c(-c2ccccc2)nc2c(C)cccn12	-16	-10%	12	-2%
Cc1cccc(-n2ncc3c(Nc4ccc(F)cc4)ncnc32)c1	52*	?	44*	?
COc1ccc(N2CCN(C(=O)C(=O)c3c(C)n(C)c4ccccc34)CC2)cc1	-3	-46%	7	-16%
Cc1nn2c(NCc3cccnc3)c3c(nc2c1-c1ccccc1)CCC3	6	1.5µM*	0	?
CC(C)(C)C1CCC(OC(=O)CN2CCCCC2)CC1 (stereo not given)	26	45%	-2	68%
COc1ccc(CCC(=O)OCC(=O)c2ccc(C)cc2)cc1	-12	-2%	-3	-7%
O=C(Oc1coc(CSc2nnc(NC(=O)C3CC3)s2)cc1=O)c1c(F)cccc1F	-16	?	-8	2%
CCN1C(=O)[C@H]2[C@@H](c3ccc(-c4ccc5c(c4)OCO5)c(OC)c3)N[C@@](Cc3ccccc3)(C(=O)OC)[C@H]2C1=O	·	?	·	1.2µM*
CC(C)N(CCC(=O)c1ccc2ccccc2c1)Cc1ccccc1	·	24%	·	-26%
Cc1cccnc1NCc1ccc(O)c2ncccc12	-11	34%	2	?
COc1ccc(CCC(=O)N2CCc3ccccc32)cc1	133*	56%	41*	135%
